Inconclusive results are not listed. A call without a number means that no potency is given here. Calls of active or inactive are those of the source. Calls come from the whole dose curve; as a rule, active = well fitted inhibition curve with a large enough effect in the repeat runs; inconclusive = weak or mixed curves; inactive = flat fitted curve, though single readings scatter.
Potency is the fitted concentration of half-maximal effect.

Sequence of Cytochrome P450 2D6 (Homo sapiens) (P10635 whole entry, looked up): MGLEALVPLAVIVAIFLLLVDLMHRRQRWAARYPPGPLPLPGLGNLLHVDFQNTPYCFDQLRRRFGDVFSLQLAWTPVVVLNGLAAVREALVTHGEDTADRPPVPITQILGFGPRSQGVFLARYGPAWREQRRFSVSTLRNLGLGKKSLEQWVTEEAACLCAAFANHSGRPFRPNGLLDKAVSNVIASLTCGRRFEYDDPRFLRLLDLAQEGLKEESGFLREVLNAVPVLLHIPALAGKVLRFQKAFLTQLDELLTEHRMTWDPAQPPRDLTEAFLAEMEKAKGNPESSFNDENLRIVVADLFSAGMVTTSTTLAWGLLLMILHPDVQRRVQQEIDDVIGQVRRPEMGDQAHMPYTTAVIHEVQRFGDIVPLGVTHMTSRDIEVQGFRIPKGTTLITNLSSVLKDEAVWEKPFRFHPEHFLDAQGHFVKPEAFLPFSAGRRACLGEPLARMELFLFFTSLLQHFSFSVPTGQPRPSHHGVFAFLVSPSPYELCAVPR

The target in the assay is Cytochrome P450 2D6 (Homo sapiens) (UniProt P10635). Put plainly: Cytochrome P450 family 2 subfamily D member 6 (CYP2D6) small molecule antagonists: luciferase biochemical (cell-free) qHTS assay (AID 1645840). Note: nearly all actives have a fitted effect of over 55% in size. The settings on record: P450-Glo CYP2D6 enzyme, luciferin luminescence, 1 h; series mostly up to 57.4 µM. In outline:
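P450-Glo CYP2D6 system: proluciferin substrate converted by enzyme to luciferin, read by luminescence proportional to activity. Enzyme-substrate mix with compound 10 min at room temperature, then NADPH regeneration 1 h before detection reagent.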
(In general: Quantitative high-throughput screening tests each substance at several concentrations.)
Take `CN(C)CCOC1=Cc2ccccc2Sc2ccc(Cl)cc21`: the Potency was 1100 nM (active).
To `COC(=O)C1=C(C)NC(C)=C(C(=O)OCCc2ccc(N3CCN(C(c4ccccc4)c4ccccc4)CC3)cc2)C1c1cccc([N+](=O)[O-])c1` (centres undefined) belongs “inactive”.
To `CCN(CC)CC(=O)Oc1ccc(NC(C)=O)cc1` belongs “inactive”; to `Cc1ccc(CCn2c3c(c4cc(Cl)ccc42)CN(C)CC3)cn1`, 2190 nM (active).
To `COc1c(N2C[C@@H]3CCCN[C@@H]3C2)c(F)cc2c(=O)c(C(=O)O)cn(C3CC3)c12` belongs “inactive”; to `COC(=O)c1cc(Cl)ccc1OC`, “inactive”; to `O=C(O)CCCC[C@@H]1SC[C@@H]2NC(=O)N[C@@H]21`, “inactive”.
Regarding `Cc1oc(=O)oc1COC(=O)[C@@H]1N2C(=O)[C@@H](NC(=O)[C@H](N)c3ccccc3)[C@H]2SC1(C)C`, the Potency entry was “inactive”.
As for `C/C(=C(/OCCOc1ccc(Cl)cc1)c1ccc(Cl)cc1Cl)n1ccnc1`, the Potency is 871 nM (active).
To `CN1C(=O)c2ccccc2C1=O` belongs “inactive”; to `CN(C)CCN1CCN(c2cccc(Cl)c2)C1=O`, 15500 nM (active).
Under `N#C/C(=C1/SC[C@@H](c2ccc(Cl)cc2Cl)S1)n1ccnc1` stands 87.1 nM (active).
To `Cc1cc(O)c(C)c(C)c1O` belongs “inactive”; to `CCCN(CCC)C(=O)C(CCC(=O)OCCCN1CCN(CCOC(=O)Cc2c(C)n(C(=O)c3ccc(Cl)cc3)c3ccc(OC)cc23)CC1)NC(=O)c1ccccc1` (centres undefined), 7760 nM (active).
With `CO/N=C(/C(=O)N[C@@H]1C(=O)N2C(C(=O)OCOC(=O)C(C)(C)C)=C(C)CS[C@H]12)c1csc(N)n1`, the Potency result is “inactive”.
As to `C[C@@H](O[C@H]1OCCN(Cc2n[nH]c(=O)[nH]2)[C@H]1c1ccc(F)cc1)c1cc(C(F)(F)F)cc(C(F)(F)F)c1`, the Potency was 20400 nM (active).
Under `O=C1NC2CCCCN2C12CCN(CCCN1c3ccccc3CCc3ccc(Cl)cc31)CC2` (centres undefined) stands 2450 nM (active).
To `Oc1cccc2[nH]ccc12` belongs 15500 nM (active).
Under `CCOc1ccccc1OCC1CNCCO1` (centres undefined) stands “inactive”.
`CCO[C@H](Cc1ccc(OCCc2ccc(OS(C)(=O)=O)cc2)cc1)C(=O)O`: the Potency result is “inactive”.
To `CCC(C(=O)OCCN1CCOC(c2ccccc2)C1C)c1ccccc1` (centres undefined) belongs 1740 nM (active); to `CCCCCCCCCCCCCC[N+](C)(C)C`, 3090 nM (active); to `CCN(CC)CCOc1ccc(/C(=C(\Cl)c2ccccc2)c2ccccc2)cc1`, 1380 nM (active).
With `O=[N+]([O-])c1cncn1CCN1CCOCC1`, the Potency entry is “inactive”.

The values are drawn from PubChem BioAssay (NCATS).
